In the supplement of paper PMC13380429:

Key:
[1] = system: Vero E6 infected with SARS-CoV-2; assay: morphology score (similarity to uninfected cells); higher = more like uninfected cells; conditions: 24 h
[2] = system: Vero E6 infected with SARS-CoV-2; assay: SARS-CoV-2 infection rate relative to infected DMSO; higher = more infection, active = 60 or less; conditions: 24 h

Row | SMILES | morphology score [1] | SARS-CoV-2 infection rate [2]
1 | CC1Nc2ccc(Cl)cc2S(=O)(=O)N1 (configuration not stated) (10 µM) | 0.135 | 100% (inactive)
2 | OC(c1cc(C(F)(F)F)nc2c(C(F)(F)F)cccc12)C1CCCCN1 (configuration not stated) [mefloquine] (0.833333 µM) | -0.113 | 112% (inactive)
3 | N[C@@H](Cc1ccc(Cl)cc1)C(=O)O (racemic) [fenclonine-(+/-)] (10 µM) | 0.00322 | 109% (inactive)
4 | CCC(O)(CC(N)=O)c1ccccc1 (configuration not stated) [3-hydroxy-3-phenylpentanamide] (10 µM) | 0.0251 | 112% (inactive)
5 | Cc1nnc2n1-c1sc(CCC(=O)N3CCOCC3)cc1C(c1ccccc1Cl)=NC2 [apafant] (10 µM) | -0.0825 | 112% (inactive)
6 | CCc1cc(/C(C)=N/OCc2ccc(C3CCCCC3)c(C(F)(F)F)c2)ccc1CN1CC(C(=O)O)C1 [siponimod] (10 µM) | 0.0973 | 100% (inactive)
7 | N=C(N)SCCc1c[nH]cn1 [imetit] (10 µM) | 0.1 | 106% (inactive)
8 | CC1(C)CC(=O)c2c(C(F)(F)F)nn(-c3ccc(C(N)=O)c(N[C@H]4CC[C@H](O)CC4)c3)c2C1 (10 µM) | 0.196 | 102% (inactive)
9 | c1ccc2c(c1)CCCC2C1=NCCN1 (configuration not stated) [tetrahydrozoline] (0.833333 µM) | 0.00054 | 103% (inactive)
10 | CN1CCc2c(c3ccccc3n2Cc2ccc(C(=O)NO)cc2)C1 [tubastatin-A] (0.833333 µM) | 0.115 | 95.5% (inactive)
11 | CCCCCN(C)CCC(O)(P(=O)(O)O)P(=O)(O)O [ibandronate] (10 µM) | -0.0259 | 111% (inactive)
